Bioassay records as filed in PubChem.
Rows were chosen to be rich in hits. Some 2.9% of all compounds tested hit in one or more screens of this group.
FadD28 FP inh = M. tuberculosis FadD28 bisubstrate binding inhibition; FadD28 bisubstrate probe binding, fluorescence polarization; actives 0.22% (n = 360,000); AID 588549; inhibition, % at 12.5 µM; in the data active = inhibition above about 8.5%, passing the limit was not always enough
FBA Mtb inh = Mtb fructose-bisphosphate aldolase inhibition; P9WQA3; inhibition, % at 1 µM; purified M. tuberculosis FBA, fluorescence read-out; AID 588726; actives 2.3% (n = 360,000)
Target sequence (P9WQA3 whole entry, looked up): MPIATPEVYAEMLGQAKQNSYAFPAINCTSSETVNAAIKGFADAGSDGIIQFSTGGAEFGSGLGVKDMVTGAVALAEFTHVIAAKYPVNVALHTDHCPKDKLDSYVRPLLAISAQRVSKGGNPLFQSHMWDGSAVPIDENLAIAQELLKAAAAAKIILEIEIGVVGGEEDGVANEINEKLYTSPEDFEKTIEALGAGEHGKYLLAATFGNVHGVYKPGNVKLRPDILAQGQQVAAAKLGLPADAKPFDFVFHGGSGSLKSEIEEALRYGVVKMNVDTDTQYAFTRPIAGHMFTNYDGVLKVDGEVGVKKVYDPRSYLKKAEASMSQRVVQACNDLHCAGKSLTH
GDH-TPI counter-1 = counter-screen for M. tuberculosis FBA inhibitors: GDH-TPI coupled enzymes | GDH-TPI coupled enzyme counterscreen, NADH absorbance | inhibition, % at 4.8 µM | actives 1.2% (n = 360,000); in the data active = inhibition above about 30%
Mtb hypoxia rep = inhibitors of hypoxia-regulated fluorescent reporter in Mycobacterium tuberculosis | M. tuberculosis hypoxia-regulated fluorescent reporter, fluorescence | fluorescence inhibition, % (concentration not given with the values) | actives 0.1% (n = 300,000) | AID 1159583; in the data active = fluorescence inhibition mostly above about 23%, no sharp cut-off; inactive = mostly below about 17%
BioA inh = inhibitors of Mycobacterium tuberculosis BioA enzyme; purified M. tuberculosis BioA enzyme, plate reader; inhibition, % at 9.99 µM; actives 0.096% (n = 360,000); in the data active = inhibition above about 40%
Mtb FBA inh conf = confirmation of M. tuberculosis fructose-bisphosphate aldolase inhibitors; shares compounds with FBA Mtb inh; actives 78% (n = 5,600); purified M. tuberculosis FBA, fluorescence read-out; inhibition, % at 1 µM
GDH-TPI counter-2 = GDH-TPI inhibition counter-screen for FBA inhibitors. shares compounds with FBA Mtb inh. GDH-TPI coupled enzyme counterscreen, fluorescence. inhibition, % at 1 µM. actives 81% (n = 5,600); in the data active = inhibition above about 10%
GDH-TPI dose = GDH-TPI dose response counter-screen for Mtb FBA. GDH-TPI coupled enzyme assay, fluorescence, artifact counterscreen. shares compounds with FBA Mtb inh. actives 79% (n = 170). IC50, µM; call rule not given here
Hits are given with their value. Rule as the data show it, unless noted: active = inhibition above about 27%; inactive = the rest.

How did C[C@H](CO)N1C[C@H](C)[C@H](CN(C)C(=O)c2ccccc2)OCCCC[C@H](C)Oc2ccc(NS(=O)(=O)c3cccs3)cc2C1=O do in these assays?
BioA inh: inactive

What do the screens show for `COc1ccc(C2Nc3ccccc3C(=O)N2c2ccccc2)cc1COc1ccccn1` (stereo not given)?
FadD28 FP inh: inactive; FBA Mtb inh: 90.4; GDH-TPI counter-1: inactive; Mtb hypoxia rep: inactive; BioA inh: inactive; Mtb FBA inh conf: 89.7; GDH-TPI counter-2: 75.1

Results for CCOC(=O)c1[nH]c2ccc(C)cc2c1N ?
FadD28 FP inh: inactive; FBA Mtb inh: inactive; GDH-TPI counter-1: inactive; Mtb hypoxia rep: inactive; BioA inh: inactive

How did CN1C(=O)c2cc(NC(=O)NC3CCCC3)ccc2OC[C@H]2O[C@@H](CC(=O)NC3CCC3)CC[C@H]21 do in these assays?
BioA inh: inactive

Results for COc1ccc(NC(=O)NCCc2ccc(Cl)cc2)cc1OC ?
FadD28 FP inh: inactive; FBA Mtb inh: inactive; GDH-TPI counter-1: inactive; Mtb hypoxia rep: inactive

What do the screens show for `CCOC(=O)c1cc(-c2ccc(Cl)cc2)nc2c1c(=O)[nH]c(=O)n2CCOC`?
FadD28 FP inh: inactive; FBA Mtb inh: 53.4; GDH-TPI counter-1: inactive; Mtb hypoxia rep: inactive; Mtb FBA inh conf: 68.2; GDH-TPI counter-2: 46.2

How did CN(C(=O)CON=Cc1ccc(OC(F)F)cc1)C1CCS(=O)(=O)C1 (stereo not given) do in these assays?
Mtb hypoxia rep: inactive

What do the screens show for `CC(C)n1ncc2c(C(=O)NCc3cccnc3)cc(C3CC3)nc21`?
FadD28 FP inh: inactive; FBA Mtb inh: 54; GDH-TPI counter-1: inactive; BioA inh: inactive; Mtb FBA inh conf: active; GDH-TPI counter-2: active

How did O=C(NCc1cccnc1)c1cnn2ccccc12 do in these assays?
FadD28 FP inh: inactive; FBA Mtb inh: 30; GDH-TPI counter-1: inactive; Mtb hypoxia rep: inactive; BioA inh: inactive; Mtb FBA inh conf: 193; GDH-TPI counter-2: 140

What do the screens show for `CN(C)CCCOc1ccc(-c2cccc3nncn23)cn1`?
FadD28 FP inh: inactive; FBA Mtb inh: 43; GDH-TPI counter-1: inactive; BioA inh: inactive; Mtb FBA inh conf: 146; GDH-TPI counter-2: 120

How did Nc1ccc2c(c1)[nH]c(=O)c1cc(N)ccc12 do in these assays?
FadD28 FP inh: inconclusive; FBA Mtb inh: 32; GDH-TPI counter-1: inactive; BioA inh: inactive; Mtb FBA inh conf: inactive; GDH-TPI counter-2: 18

How did c1nc2sc3c(c2c2nnnn12)CCC3 do in these assays?
FadD28 FP inh: inactive; FBA Mtb inh: 36; GDH-TPI counter-1: inactive; Mtb hypoxia rep: inactive; BioA inh: inactive; Mtb FBA inh conf: inactive; GDH-TPI counter-2: inactive

Results for COc1ccc2oc(C(=O)OCC(=O)N3CCCCC3)c(C)c2c1 ?
FadD28 FP inh: inactive; FBA Mtb inh: 37; GDH-TPI counter-1: inactive; Mtb hypoxia rep: inactive; BioA inh: inactive; Mtb FBA inh conf: 125; GDH-TPI counter-2: 113

Results for CC(C)[C@H](NC(=O)C1CC(=O)N(c2ccc3c(c2)OCCO3)C1)C(=O)NC1CCCC1 (stereo not given in full) ?
FadD28 FP inh: inactive; FBA Mtb inh: 96; GDH-TPI counter-1: inactive; Mtb hypoxia rep: inactive; BioA inh: inactive; Mtb FBA inh conf: active; GDH-TPI counter-2: active

What do the screens show for `COc1ccc2ccc(=O)oc2c1CC(O)C(C)(C)O` (stereo not given)?
FadD28 FP inh: inactive; FBA Mtb inh: 66.2; GDH-TPI counter-1: inactive; BioA inh: inactive; Mtb FBA inh conf: inactive; GDH-TPI counter-2: inactive

What do the screens show for `CN(C)C(=O)C[C@H]1C=C[C@H](NC(=O)C2CC2)[C@H](CO)O1`?
BioA inh: inactive
